Data as given in PubChem BioAssay (EPA / NIEHS).
Where “and” joins values, the source holds several entries; their conditions need not be identical. Equal values may be shown once. Inconclusive results are not listed. More than one record can exist for a structure, and the calls need not agree. Calls of active or inactive are those of the source. Rule for the calls, unless noted: active = hit-call score of the fitted dose curve at least 0.9, where 1 is the maximum; inconclusive = response in the unintended direction; inactive = score below 0.9.

How the values were obtained:
[1] = biological target: Estrogen receptor (Homo sapiens) (UniProt P03372); experiment: ATG_hERa_XSP2: Attagene TRANS-FACTORIAL Multi-Species (XSP2) HepG2 Assay for human Estrogen Receptor (ERa) (AID 2283827)
Sequence of Estrogen receptor (Homo sapiens) (P03372 whole entry, looked up, the tested form may be a part): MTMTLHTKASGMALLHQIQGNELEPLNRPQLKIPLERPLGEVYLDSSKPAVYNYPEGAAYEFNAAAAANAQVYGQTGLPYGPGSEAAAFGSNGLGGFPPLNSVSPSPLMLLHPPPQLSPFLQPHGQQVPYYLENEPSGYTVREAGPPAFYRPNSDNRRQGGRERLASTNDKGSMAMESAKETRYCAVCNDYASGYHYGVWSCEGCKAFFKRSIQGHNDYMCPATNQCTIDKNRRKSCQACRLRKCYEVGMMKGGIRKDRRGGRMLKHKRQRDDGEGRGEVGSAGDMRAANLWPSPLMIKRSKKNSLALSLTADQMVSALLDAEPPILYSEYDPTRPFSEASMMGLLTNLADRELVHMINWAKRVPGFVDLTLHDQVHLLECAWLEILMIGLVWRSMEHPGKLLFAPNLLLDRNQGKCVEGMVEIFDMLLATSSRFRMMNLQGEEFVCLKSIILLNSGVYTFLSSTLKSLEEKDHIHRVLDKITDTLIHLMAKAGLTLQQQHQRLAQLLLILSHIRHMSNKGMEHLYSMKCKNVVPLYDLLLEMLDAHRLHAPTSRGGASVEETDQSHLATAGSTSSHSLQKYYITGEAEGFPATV
Procedure, shortened: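 Trans-activation of exogenous human ERa-Gal4 chimera read in HepG2 as reporter transcript after 24 h exposure; medium included 3 nM 6-alpha-fluorotestosterone and 1.5 nM norgestrel. Quantified by RT-PCR with capillary electrophoresis, positive-direction fitting against DMSO.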

[2] = system: frog Estrogen Receptor (ER2), gene 100174814; experiment: ATG_frER2_XSP2: Attagene TRANS-FACTORIAL Multi-Species (XSP2) HepG2 Assay for frog Estrogen Receptor (ER2) (AID 2283828)
Procedure, shortened: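 Cells were transfected with reporter constructs under GAL4-UAS control, dosed with chemicals for 24 h, then lysed for RNA; the frog ER2-driven reporter mRNA was quantified by capillary electrophoresis of labeled PCR fragments, with activity fitted upward from DMSO.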

[3] = biological target: Peroxisome proliferator-activated receptor gamma (Homo sapiens) (UniProt P37231); experiment: ATG_hPPARg_XSP2: Attagene TRANS-FACTORIAL Multi-Species (XSP2) HepG2 Assay for human Peroxisome Proliferator-activated Receptor gamma (PPARg) (AID 2283829);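 note: actives raise reporter mRNA above DMSO so AC50 reflects PPARg activation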
Sequence of Peroxisome proliferator-activated receptor gamma (Homo sapiens) (P37231 whole entry, looked up, the tested form may be a part): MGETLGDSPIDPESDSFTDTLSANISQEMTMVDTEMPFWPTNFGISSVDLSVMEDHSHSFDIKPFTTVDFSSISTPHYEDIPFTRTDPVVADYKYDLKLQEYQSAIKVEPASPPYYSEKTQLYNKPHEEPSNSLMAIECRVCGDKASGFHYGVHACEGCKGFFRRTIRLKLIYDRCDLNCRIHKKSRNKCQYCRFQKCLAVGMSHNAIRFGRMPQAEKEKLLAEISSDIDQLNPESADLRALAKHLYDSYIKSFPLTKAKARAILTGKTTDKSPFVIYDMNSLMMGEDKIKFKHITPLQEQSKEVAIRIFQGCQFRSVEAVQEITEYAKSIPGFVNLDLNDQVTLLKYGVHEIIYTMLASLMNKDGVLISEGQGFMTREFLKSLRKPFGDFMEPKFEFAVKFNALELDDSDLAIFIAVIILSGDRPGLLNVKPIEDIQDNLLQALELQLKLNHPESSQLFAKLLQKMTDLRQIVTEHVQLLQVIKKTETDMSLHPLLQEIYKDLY
Procedure, shortened: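 Human HepG2 cells carried transiently transfected Gal4 reporter units and were treated with chemical for 24 h alongside androgen-receptor stimulants (3 nM 6-alpha-fluorotestosterone, 1.5 nM norgestrel). Reporter transcripts were detected by RT-PCR with capillary electrophoresis, analysed in the positive direction against DMSO.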

[4] = biological target: mouse Peroxisome Proliferator-activated Receptor gamma (PPARg), Pparg (gene 19016) (UniProt P37238); experiment: ATG_mPPARg_XSP2: Attagene TRANS-FACTORIAL Multi-Species (XSP2) HepG2 Assay for mouse Peroxisome Proliferator-activated Receptor gamma (PPARg) (AID 2283830);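 note: hits are gains in reporter mRNA above DMSO so AC50 marks activation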
Sequence of mouse Peroxisome Proliferator-activated Receptor gamma (PPARg), Pparg (gene 19016) (P37238 whole entry, looked up, the tested form may be a part): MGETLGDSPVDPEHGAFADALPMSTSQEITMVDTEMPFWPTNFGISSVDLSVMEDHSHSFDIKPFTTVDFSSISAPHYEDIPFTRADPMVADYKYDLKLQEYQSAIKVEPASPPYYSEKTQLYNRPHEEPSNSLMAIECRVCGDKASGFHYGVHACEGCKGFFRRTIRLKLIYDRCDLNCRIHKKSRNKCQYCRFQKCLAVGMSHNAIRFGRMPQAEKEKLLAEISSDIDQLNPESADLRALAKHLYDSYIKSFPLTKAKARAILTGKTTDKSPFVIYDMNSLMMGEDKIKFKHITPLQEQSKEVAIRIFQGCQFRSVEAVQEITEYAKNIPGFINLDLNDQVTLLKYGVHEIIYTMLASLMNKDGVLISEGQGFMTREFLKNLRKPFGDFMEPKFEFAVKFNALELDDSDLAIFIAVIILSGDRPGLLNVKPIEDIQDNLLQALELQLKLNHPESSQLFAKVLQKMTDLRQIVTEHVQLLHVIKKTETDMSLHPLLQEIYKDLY
Procedure, shortened: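 Multiplexed TRANS reporter readout: after 24 h chemical exposure of transfected HepG2 cells (with 3 nM 6-alpha-fluorotestosterone, 1.5 nM norgestrel present), RNA reverse-transcribed, amplified, 6-FAM-labelled and resolved by capillary electrophoresis; mouse PPARg-Gal4 induction scored against DMSO.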

[5] = biological target: Nuclear receptor subfamily 1 group I member 2 (Mus musculus) (UniProt O54915); experiment: ATG_mPXR_XSP2: Attagene TRANS-FACTORIAL Multi-Species (XSP1) HepG2 Assay for mouse Pregnane X Receptor (PXR) (AID 2283831)
Sequence of Nuclear receptor subfamily 1 group I member 2 (Mus musculus) (O54915 whole entry, looked up): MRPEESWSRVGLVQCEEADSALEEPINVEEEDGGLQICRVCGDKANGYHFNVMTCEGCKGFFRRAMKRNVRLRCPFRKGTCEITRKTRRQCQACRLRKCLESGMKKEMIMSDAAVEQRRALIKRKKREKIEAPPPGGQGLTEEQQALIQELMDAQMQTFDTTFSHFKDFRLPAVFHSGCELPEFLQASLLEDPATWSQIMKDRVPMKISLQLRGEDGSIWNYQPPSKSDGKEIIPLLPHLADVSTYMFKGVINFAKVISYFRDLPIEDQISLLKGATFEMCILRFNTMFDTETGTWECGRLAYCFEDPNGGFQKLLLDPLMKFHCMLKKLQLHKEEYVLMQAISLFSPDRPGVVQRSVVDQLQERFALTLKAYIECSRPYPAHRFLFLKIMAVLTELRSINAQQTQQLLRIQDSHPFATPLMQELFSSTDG
Procedure, shortened: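 Fluorescence signals from capillary electrophoresis of RT-PCR-amplified reporter mRNA give the readout, gain-of-signal versus DMSO. Transfected HepG2 cells, 24 h dosing, medium contained 3 nM 6-alpha-fluorotestosterone and 1.5 nM norgestrel.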

[6] = biological target: zebrafish Thyroid Hormone Receptor alpha (TRa), thraa (gene 30670) (UniProt Q98867); experiment: ATG_zfTRa_XSP2: Attagene TRANS-FACTORIAL Multi-Species (XSP1) HepG2 Assay for zebrafish Thyroid Hormone Receptor alpha (TRa) (AID 2283832);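 note: actives raise zebrafish TRa-Gal4 reporter transcript above DMSO baseline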
Sequence of zebrafish Thyroid Hormone Receptor alpha (TRa), thraa (gene 30670) (Q98867 whole entry, looked up, the tested form may be a part): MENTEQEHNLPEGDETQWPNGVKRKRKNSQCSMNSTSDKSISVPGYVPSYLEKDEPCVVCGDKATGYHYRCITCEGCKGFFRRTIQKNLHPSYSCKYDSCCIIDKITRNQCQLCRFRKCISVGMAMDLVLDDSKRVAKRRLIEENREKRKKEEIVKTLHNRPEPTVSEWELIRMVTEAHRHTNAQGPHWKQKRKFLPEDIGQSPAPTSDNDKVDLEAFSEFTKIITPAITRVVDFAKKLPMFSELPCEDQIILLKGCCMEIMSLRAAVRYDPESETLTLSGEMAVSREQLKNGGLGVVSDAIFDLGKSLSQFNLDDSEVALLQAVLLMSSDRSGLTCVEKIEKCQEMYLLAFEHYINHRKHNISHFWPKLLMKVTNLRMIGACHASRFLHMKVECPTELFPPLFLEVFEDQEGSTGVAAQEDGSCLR
Procedure, shortened: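 Multiplexed TRANS reporter format in HepG2; the medium also contained 3 nM 6-alpha-fluorotestosterone and 1.5 nM norgestrel. Reporter mRNA after 24 h read by RT-PCR and capillary electrophoresis, scored as induction over DMSO.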

[7] = system: zebrafish Peroxisome Proliferator-activated Receptor gamma (PPARg), gene 557037; experiment: ATG_zfPPARg_XSP2: Attagene TRANS-FACTORIAL Multi-Species (XSP2) HepG2 Assay for zebrafish Peroxisome Proliferator-activated Receptor gamma (PPARg) (AID 2283833);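 note: reporter mRNA from a zebrafish PPARg GAL4 chimera measured by RT-PCR and capillary electrophoresis; actives increase reporter signal over DMSO so AC50 reflects activation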
Procedure, shortened: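 HepG2, transient MRTU transfection, 24 h compound; zfPPARg-GAL4 reporter mRNA by RT-PCR + capillary electrophoresis; gain-of-signal vs DMSO.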

[8] = ATG_M_61_XSP2: Attagene TRANS-FACTORIAL Multi-Species (XSP2) HepG2 Assay for M61 Transcription Factor (Internal Marker) (AID 2283835; active = hit-call score of the fitted dose curve at least 0.9, where 1 is the maximum; inactive = score below 0.9;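 note: reporter mRNA of an internal background marker read by RT-PCR and capillary electrophoresis; active means a rise in signal above the DMSO baseline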)
Procedure, shortened: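 Transient MRTU transfection of human HepG2; 24 h chemical dosing with 3 nM 6-alpha-fluorotestosterone + 1.5 nM norgestrel added for AR stimulation. RNA isolated, RT, PCR, FAM-labelled, HpaI cut, CE read. Positive direction vs DMSO.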

[9] = biological target: zebrafish Thyroid Hormone Receptor beta (TRb), thrb (gene 30607) (UniProt Q9PVE4); experiment: ATG_zfTRb_XSP2: Attagene TRANS-FACTORIAL Multi-Species (XSP1) HepG2 Assay for zebrafish Thyroid Hormone Receptor beta (TRb) (AID 2283836);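 for AC50: potency for induction of reporter signal above DMSO so agonist direction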
Sequence of zebrafish Thyroid Hormone Receptor beta (TRb), thrb (gene 30607) (Q9PVE4 whole entry, looked up): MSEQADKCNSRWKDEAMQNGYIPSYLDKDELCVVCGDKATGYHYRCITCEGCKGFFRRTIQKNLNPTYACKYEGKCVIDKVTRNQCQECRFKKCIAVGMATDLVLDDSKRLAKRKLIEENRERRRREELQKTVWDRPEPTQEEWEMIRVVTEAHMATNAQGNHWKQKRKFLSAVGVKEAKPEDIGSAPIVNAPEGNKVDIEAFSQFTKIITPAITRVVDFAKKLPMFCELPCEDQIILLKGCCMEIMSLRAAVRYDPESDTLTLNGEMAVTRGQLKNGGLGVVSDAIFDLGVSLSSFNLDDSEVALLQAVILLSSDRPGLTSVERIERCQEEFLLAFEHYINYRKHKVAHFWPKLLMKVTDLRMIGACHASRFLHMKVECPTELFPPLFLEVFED
Procedure, shortened: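 Multiplexed trans-activation in HepG2 cells, 24 h treatment, with reporter mRNA read by RT-PCR and capillary electrophoresis. Gain-of-signal against DMSO.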

[10] = biological target: human Thyroid hormone Receptor alpha (TRa), THRA (gene 7067) (UniProt P10827); experiment: ATG_hTRa_XSP2: Attagene TRANS-FACTORIAL Multi-Species (XSP2) HepG2 Assay for human Thyroid hormone Receptor alpha (TRa) (AID 2283838)
Sequence of human Thyroid hormone Receptor alpha (TRa), THRA (gene 7067) (P10827 whole entry, looked up, the tested form may be a part): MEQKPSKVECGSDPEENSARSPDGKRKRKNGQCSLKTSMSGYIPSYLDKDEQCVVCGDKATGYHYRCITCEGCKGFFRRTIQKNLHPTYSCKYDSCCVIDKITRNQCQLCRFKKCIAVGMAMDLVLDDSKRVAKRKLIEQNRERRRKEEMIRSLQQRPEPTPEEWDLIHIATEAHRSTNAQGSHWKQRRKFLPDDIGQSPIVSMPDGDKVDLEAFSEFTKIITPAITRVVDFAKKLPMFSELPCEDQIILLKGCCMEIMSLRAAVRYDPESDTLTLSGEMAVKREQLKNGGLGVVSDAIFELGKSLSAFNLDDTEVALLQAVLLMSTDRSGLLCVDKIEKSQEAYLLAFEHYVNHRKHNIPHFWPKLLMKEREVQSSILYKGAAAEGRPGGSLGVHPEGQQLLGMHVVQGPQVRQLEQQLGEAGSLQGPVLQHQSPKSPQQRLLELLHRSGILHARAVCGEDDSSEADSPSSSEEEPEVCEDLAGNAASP
Procedure, shortened: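 Gain-of-signal in reporter mRNA, relative to DMSO, after 24 h dosing of transfected HepG2; quantitation by RT-PCR fragment analysis on capillary electrophoresis.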

[11] = biological target: frog Thyroid hormone Receptor alpha (TRa), thra-a (gene 397942) (UniProt P15204); experiment: ATG_frTRa_XSP2: Attagene TRANS-FACTORIAL Multi-Species (XSP2) HepG2 Assay for frog Thyroid hormone Receptor alpha (TRa) (AID 2283839);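 for AC50: AC50 reflects induction of frog TRa-driven reporter mRNA above DMSO baseline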
Sequence of frog Thyroid hormone Receptor alpha (TRa), thra-a (gene 397942) (P15204 whole entry, looked up, the tested form may be a part): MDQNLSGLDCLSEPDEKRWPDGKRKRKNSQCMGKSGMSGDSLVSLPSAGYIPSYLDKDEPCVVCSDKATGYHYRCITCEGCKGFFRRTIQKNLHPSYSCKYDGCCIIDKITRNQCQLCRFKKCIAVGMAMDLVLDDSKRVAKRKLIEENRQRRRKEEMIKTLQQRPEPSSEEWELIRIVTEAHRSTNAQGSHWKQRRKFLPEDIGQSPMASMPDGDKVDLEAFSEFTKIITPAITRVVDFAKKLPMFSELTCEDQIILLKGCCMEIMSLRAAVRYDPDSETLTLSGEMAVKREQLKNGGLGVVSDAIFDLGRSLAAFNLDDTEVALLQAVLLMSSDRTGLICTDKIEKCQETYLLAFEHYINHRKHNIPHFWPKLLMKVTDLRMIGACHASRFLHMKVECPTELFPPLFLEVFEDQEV
Procedure, shortened: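 Chimeric frog TRα-GAL4 activity in human liver cells measures reporter transcript induction 24 h post-dose. Detection uses RT-PCR, HpaI-digested labelled products and fluorescence capillary electrophoresis; DMSO serves as negative control.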

[12] = biological target: human Thyroid hormone Receptor beta (TRb), THRB (gene 7068) (UniProt P10828); experiment: ATG_hTRb_XSP2: Attagene TRANS-FACTORIAL Multi-Species (XSP2) HepG2 Assay for human Thyroid hormone Receptor beta (TRb) (AID 2283840);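 note: actives raise reporter mRNA so potency reflects agonist-like gain of signal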
Sequence of human Thyroid hormone Receptor beta (TRb), THRB (gene 7068) (P10828 whole entry, looked up): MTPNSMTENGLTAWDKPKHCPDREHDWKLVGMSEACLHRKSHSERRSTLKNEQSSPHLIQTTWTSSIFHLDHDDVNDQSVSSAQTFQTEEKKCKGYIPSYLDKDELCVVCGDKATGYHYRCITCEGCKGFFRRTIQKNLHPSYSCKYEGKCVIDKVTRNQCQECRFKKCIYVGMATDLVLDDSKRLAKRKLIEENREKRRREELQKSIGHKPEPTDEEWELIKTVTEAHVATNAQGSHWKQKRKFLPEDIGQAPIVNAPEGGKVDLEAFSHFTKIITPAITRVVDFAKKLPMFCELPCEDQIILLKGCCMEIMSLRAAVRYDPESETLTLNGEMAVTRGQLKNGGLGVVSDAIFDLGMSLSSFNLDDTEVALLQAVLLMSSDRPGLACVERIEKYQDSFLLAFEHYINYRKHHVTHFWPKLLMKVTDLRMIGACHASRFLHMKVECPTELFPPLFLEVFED
Procedure, shortened: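 Gain-of-signal reporter transcription, referenced to DMSO, was measured in transiently transfected HepG2 after 24 h exposure; labeled RT-PCR products were resolved by capillary electrophoresis. Assay medium included 3 nM 6-alpha-fluorotestosterone and 1.5 nM norgestrel.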

[13] = system: Sodium/Iodide Symporter (NIS), SLC5A5 (gene 6528); experiment: CPHEA_Stoker_NIS_Inhibition_RAIU: CPHEA's Radioactive Iodide Uptake (RAIU) Assay for Sodium/Iodide Symporter (NIS) Inhibition, Stoker and Laws Labs (AID 2283841)
Procedure, shortened: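 Iodide uptake through human NIS is measured in an engineered HEK293T line. Cells take up 125I (329pM final) for 2 hours at room temperature alongside chemicals at 0.001–100uM. Retained radioactivity is counted, and the signal is expressed against DMSO controls.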

[14] = CPHEA_Stoker_NIS_Cytotoxicity: Cytotoxicity Assessment for CPHEA's Radioactive Iodide Uptake (RAIU) Assay for Sodium/Iodide Symporter (NIS) Inhibition, Stoker and Laws Labs (AID 2283897);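 for AC50: active means loss of ATP signal versus DMSO meaning cytotoxicity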
Procedure, shortened: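 ATP luminescence (Cell Titer Glo) measured viability, with loss of signal normalized to DMSO controls. Cells: hNIS-HEK293T-EPA, seeded 40 hours prior. Dosing: 0.001–100uM, 2 hours, room temperature, uptake buffer pH 7.4.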

[15] = ATG_M_32_XSP2: Attagene TRANS-FACTORIAL Multi-Species (XSP2) HepG2 Assay for M19 Transcription Factor (Internal Marker) (AID 2283826)
Procedure, shortened: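 An internal background marker among multiplexed transfected reporters in HepG2 liver cells was measured 24 h after dosing. Androgen receptor stimulation came from 3 nM 6-alpha-fluorotestosterone and 1.5 nM norgestrel.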

[16] = system: turtle Thyroid Hormone Receptor, alpha (TRa), gene 101949057; experiment: ATG_trTRa_XSP2: Attagene TRANS-FACTORIAL Multi-Species (XSP1) HepG2 Assay for turtle Thyroid Hormone Receptor, alpha (TRa) (AID 2283834);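 note: hits raise reporter mRNA over the DMSO baseline so AC50 marks activators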
Procedure, shortened: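 Multiplexed TRANS reporter assay; HepG2 carrying NR-Gal4 constructs treated 24 h. mRNA of the GAL4-UAS reporter quantified via labelled RT-PCR fragments on a genetic analyzer, vs DMSO negative control.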

Measured: AC50

C=C(C)CN(CC)c1c([N+](=O)[O-])cc(C(F)(F)F)cc1[N+](=O)[O-]
active: [1] 7.36 µM and 44.2 µM | [2] 10.5 µM and 7.61 µM | [3] 41 µM and 23 µM | [4] 43.7 µM and 52.8 µM | [5] 3.92 µM and 2.8 µM | [13] 5.45 µM | [14] 9.92 µM
inactive: [6] | [7] | [8] | [9] | [10] | [11] | [12]

CCN(CC)C(=O)C(C)Oc1cccc2ccccc12 (configuration not stated)
active: [1] 7.99 µM | [2] 25.5 µM | [3] 39.8 µM | [4] 42.6 µM | [5] 6.17 µM
inactive: all other assays above

C=CCOC(=O)C(C)(C)OC(=O)c1cc(-n2c(=O)cc(C(F)(F)F)n(C)c2=O)ccc1Cl
inactive: [13] | [14]

N#Cc1c[nH]cc1-c1cccc2c1OC(F)(F)O2
active: [1] 1.51 µM | [2] 1.22 µM and 859 nM | [3] 14 µM and 21.7 µM | [4] 27.2 µM | [5] 6.52 µM and 6.26 µM | [6] 27 µM | [9] 100 µM | [10] 100 µM | [11] 100 µM and 60.7 µM
inactive: [6] | [7] | [16] | [8] | [9] | [10] | [12] | [13] | [14]

COc1ccc(-c2ccccc2)cc1NNC(=O)OC(C)C
active: [13] 50 µM
inactive: [14]

Nc1c(Cl)c(Cl)nc(C(=O)O)c1Cl
inactive: [13] | [14]

CCCCC(O)(Cn1cncn1)c1ccc(Cl)cc1Cl (configuration not stated)
inactive: [13] | [14]

CCOP(=O)(OCC)Oc1nc(Cl)c(Cl)cc1Cl
inactive: [13] | [14]

CCOc1nc(F)cc2nc(S(=O)(=O)Nc3c(Cl)cccc3Cl)nn12
inactive: [13] | [14]

CCNP(=S)(OC)O/C(C)=C/C(=O)OC(C)C (configuration not stated)
inactive: [13] | [14]

CSC(=O)c1c(C(F)F)nc(C(F)(F)F)c(C(=O)SC)c1CC(C)C
inactive: [15] | [12] | [13] | [14]
active: [1] 3.05 µM | [2] 5.69 µM | [3] 6.53 µM | [4] 5.52 µM | [5] 0.442 µM

CCCCC(C#N)(Cn1cncn1)c1ccc(Cl)cc1 (configuration not stated)
inactive: [14]

CC1(C)C(C=C(Cl)Cl)C1C(=O)OC(C#N)c1cccc(Oc2ccccc2)c1 (configuration not stated)
active: [1] 17.5 µM | [2] 63.6 µM | [3] 14.2 µM | [4] 27.8 µM | [5] 2.65 µM | [7] 12.6 µM
inactive: all other assays above

CC1(C)CON(Cc2ccccc2Cl)C1=O
inactive: [13] | [14]

Cc1c(COC(=O)[C@@H]2[C@H](/C=C(\Cl)C(F)(F)F)C2(C)C)cccc1-c1ccccc1
active: [1] 26.1 µM | [2] 100 µM | [5] 2 µM
inactive: [3] | [4] | [6] | [16] | [9] | [10] | [11]

CC(C)=CC1C(C(=O)OCc2coc(Cc3ccccc3)c2)C1(C)C (configuration not stated)
inactive: [13] | [14]
